# Screens: PubChem, National Center for Advancing Translational Sciences (NCATS)
# Hits are enriched below; roughly 19% of the tested compounds scored in any of these assays.
# HT1080NT lethal: kills 2HG-producing HT-1080-NT fibrosarcoma cells; HT-1080-NT fibrosarcoma viability, CellTiter-Glo ATP luminescence, 48 h; Potency, µM (titrated, usually from 46.1 µM), for the others: at the highest dose activity, negative = less viability, hits mostly cytotoxic; 360,000 compounds, 1.6% hits; AID 686970;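 also: NT is the 2HG producing partner of a matched IDH1 knockdown line; 0% = DMSO-treated cells and -100% = media-only wells without cells; nearly all actives have a fitted effect of over 55% in size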
#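 HT-1080-NT; 750 cells/well; 5% FBS RPMI; 48 h compound, 37 degrees C; CellTiter-Glo luminescence; curve fitting and curve-class assignment.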
# TDP1 cell noCPT: qHTS for Inhibitors of human tyrosyl-DNA phosphodiesterase 1 (TDP1): qHTS in cells in absence of CPT; DT40 Tdp1-/- hTDP1 cells, no CPT, ATP luminescence, 48 h; Potency, µM (titrated, usually from 46.2 µM), for the others: top-dose activity change, negative = growth inhibition, most hits filed as inhibitors; 420,000 compounds, 15% hits; also: nearly all actives have a fitted effect of over 55% in size
#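 Camptothecin absent (DMSO only). Human TDP1-complemented DT40 knockout cells, 400 cells/well, 37 °C for minimum 48 hr; ATP measured via CellTiter-Glo, 30 min dark incubation, luminescence.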
# KB-3-1 cytotox: kills parental KB-3-1 adenocarcinoma cells; KB-3-1 viability, CellTiter-Glo ATP luminescence, 72 h; Potency, µM (top dose mostly 46.1 µM), most hits filed as cytotoxic; 400,000 compounds, 1.4% hits; AID 1347075; also: nearly all actives have a fitted effect of over 60% in size
#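 KB-3-1 cells, DMEM (no phenol red) + 10% FBS; compound by pin transfer, 72 h, 37 °C. Readout: CellTiter-Glo luminescence after 10 min. Data normalized, curve-fitted.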
# DT40 TDP1 CPT: growth inhibition of DT40 Tdp1-/-;hTDP1 cells with camptothecin (screen for TDP1 inhibitors) | chicken DT40 Tdp1-/-;hTDP1 cells + 20 nM CPT, ATP luminescence, 48 h | Potency, µM (titrated, usually from 46.2 µM), inactives show at the top dose activity change, negative = growth inhibition, hits mostly inhibitors | 420,000 compounds, 12% hits | AID 686979; also: nearly all actives have a fitted effect of over 55% in size
#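 Chicken DT40 Tdp1-/- cells stably complemented with human TDP1 were seeded at 400 cells/well in medium containing 20 nM camptothecin, exposed to pin-transferred compounds, and grown at 37 °C for at least 48 hr. Viability was read as ATP luminescence.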
# KB-V1 MDR tox: KB-V1 MDR subline cytotoxicity; 400,000 compounds, 3.4% hits; Potency, µM (series often up to 46.1 µM), actives largely listed as cytotoxic; KB-V1 MDR cells viability, CellTiter-Glo, 72 h; AID 1347076; also: nearly all actives have a fitted effect of over 60% in size
#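 Compound-treated KB-V1 multidrug-resistant cells, 72 h, 37 degrees C; viability by CellTiter-Glo. Fitted qHTS curves give the values.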
# HT1080 IDH1KD tx: kills HT-1080 cells with IDH1 knockdown; HT-1080 IDH1 knockdown viability, ATP luminescence, 48 h; Potency, µM (series often up to 46.1 µM), for inactives: at the top dose activity, negative = toxicity, usual class: cytotoxic; 360,000 compounds, 2% hits; AID 686971;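 also: 0% = DMSO wells and -100% = cell-free medium wells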
#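 IDH1KD HT-1080 cells, 750/well, RPMI + 5% FBS; compound pinned after 2 h settling; 48 h, 37 °C; CellTiter-Glo luminescence; % activity normalised to DMSO and no-cell wells; curves fitted, classed by r2 and efficacy.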
# * marks the source's active call; other numbers are inactive results; i = inactive; ? = inconclusive; / = not tested or not shown; [ ] = another dose, or the depositor's remark. Calls follow the shape of the dose curve; as a rule, active = well fitted curve in the direction sought with a large enough effect; inconclusive = small, poorly fitted or top-dose-only effect, or another doubt; inactive = no such curve, though single readings can be large; an effect the other way counts as inactive or inconclusive. Unless noted, % is scaled to controls: 0 for no effect and ±100 for the full control effect; potency is read from the fitted curve at half-maximal effect.
SMILES,HT1080NT lethal,TDP1 cell noCPT,KB-3-1 cytotox,DT40 TDP1 CPT,KB-V1 MDR tox,HT1080 IDH1KD tx
CCOc1ccc(NS(=O)(=O)c2ccc(C(=O)N(C)Cc3cccc(OC)c3OC)cc2)cc1,-12.2%,14.6µM*,i,14.6µM*,?,-12.5%
CC(C)Cc1ccc(C(C)C(=O)Nc2cccnc2)cc1 (configuration not stated),?,3.66µM*,?,2.31µM*,i,?
Fc1ccc(CN2CCN(c3ncnc4scc(-c5ccccc5)c34)CC2)cc1,-15.8%,?,?,?,i,-2.3%
COc1ccc(N2C(=O)C(CC(=O)Nc3ccccc3)N(CCC3=CCCCC3)C2=O)cc1 (configuration not stated),/,18.4µM*,i,20.6µM*,i,/
COc1cc([N+](=O)[O-])ccc1NC(=O)CN1CCOCC1,-0.7%,-11.5%,i,0.4%,i,0.0%
Cc1cccc([C@@H]2[C@@H]3C(=O)N(Cc4ccccc4)C(=O)[C@@H]3[C@]3(CC(C)C)C(=O)N(c4cccc(F)c4)C(=O)N23)c1,4.0%,?,i,?,i,2.3%
O=Cc1cnc(N2CCOCC2)nc1,?,-2.2%,i,-4.5%,i,12.6%
COc1ccc(C(=O)Nc2cc(OC)nc(OC)n2)cc1,-0.7%,?,i,-23.8%,i,-12.9%
COc1cccc(NCc2nnc(SC(C(=O)N(C)C)c3ccccc3)n2C2CCCCC2)c1 (configuration not stated),/,-27.2%,i,6.0%,i,/
CN(C)C1=NC[C@H](Cc2ccccc2)N1CC1CCCCC1,0.4%,11.6µM*,i,13µM*,i,-4.2%
Cc1cccc2nc(-c3ccccn3)c(Nc3ccccc3)n12,/,4.11µM*,i,4.11µM*,6.51µM*,/
COc1ccc(CNC(=O)C2CCN(S(=O)(=O)c3ccc4c(c3)NC(=O)C(C)S4)CC2)cc1 (configuration not stated),-10.9%,?,i,?,i,-3.6%
CCOC(=O)C1(CC2CC2)CCN(Cc2cnc(-c3ccc(OC)cc3)nc2)CC1,-9.5%,16.4µM*,?,?,?,?
O=C(C[C@H]1C[C@H](C(=O)N2CCOCC2)[C@@]2(CCC3CCCC3)c3[nH]c4cc(-c5ccco5)ccc4c3CCN2C1=O)NCCN1CCOCC1,-19.0%,?,?,23.1µM*,i,?
CC[C@]12c3[nH]c4ccc(OC)cc4c3CCN1C(=O)C(CC(=O)NCC13CC4CC(CC(C4)C1)C3)C[C@@H]2C(=O)N1CCN(C(=O)C2CC2)CC1 (some centres not stated),-11.8%,?,i,?,i,-13.3%
COC(=O)c1cc(=O)n(Cc2ccco2)c(=Nc2ccc(F)c(Cl)c2)s1,?,13µM*,18.4µM*,16.4µM*,?,?
COc1cc(C=NO)nc(-c2ccccn2)c1,-12.4%,1.16µM*,?,1.3µM*,i,?
O=S(=O)(NC1CCCC1)c1ccc(S(=O)(=O)N(Cc2cccs2)CC2CCCO2)cc1 (configuration not stated),0.4%,-20.6%,i,?,?,9.4%
CC(=O)c1ccc(NC(=O)c2nc(-c3ccccc3)n(-c3ccccc3Cl)n2)cc1,/,18.4µM*,i,25.9µM*,i,/
COc1ccc(CCN(Cc2cccs2)S(=O)(=O)c2ccc(-n3cnnn3)cc2)cc1OC,-16.8%,?,i,11.6µM*,?,?
COc1ccc2c(c1)Cc1sc(NC(=O)c3cccs3)nc1-2,?,20.6µM*,i,?,i,-0.1%
COC(=O)Cc1nnc(NC(=O)c2ccccc2)s1,0.3%,-27.9%,i,-8.4%,i,-4.0%
COc1ccc(N2CCN(C(=O)c3ccc(NS(=O)(=O)c4ccc(F)cc4)cc3)CC2)cc1,-11.6%,?,i,?,i,-20.9%
Cn1cccc1C1Nc2ccccc2NC2=C1C(=O)CC(C)(C)C2 (configuration not stated),-1.9%,?,i,?,i,-1.3%
Cc1cccc(C)c1OCC(=O)N/N=C/c1cccnc1,-3.5%,14.6µM*,i,?,i,-4.2%
SMILES,HT1080NT lethal,TDP1 cell noCPT,KB-3-1 cytotox,DT40 TDP1 CPT,KB-V1 MDR tox,HT1080 IDH1KD tx
CCc1ccccc1NC(=O)CC(c1ccc(F)cc1)N1Cc2ccccc2C1=O (configuration not stated),/,23.1µM*,/,23.1µM*,/,/
Cc1cccc(NC(=O)CCc2c(C)nn(-c3ccc(N4CCCCC4)nn3)c2C)c1,11.7%,?,i,?,i,-6.7%
COCCCNC(=O)c1c(NC(=O)c2cc(=O)c3ccccc3o2)sc2c1CCCC2,/,5.17µM*,i,-16.7%,i,/
COc1cccc(NC(=O)N(C2CCCCC2)C(C)c2cccs2)c1 (configuration not stated),?,12.6µM*,?,10µM*,i,2.7%
COc1ccc(OC)c2sc(NC(=O)CCSc3ccccc3)nc12,-15.9%,-25.6%,i,-34.7%,i,-21.4%
O=C(Nc1ccc(C(=O)O)cc1)Nc1cccc([N+](=O)[O-])c1,19.6%,-17.8%,i,-8.4%,i,29.2%
CC(=O)c1c(C)[nH]c(C(=O)Nc2cccc(S(=O)(=O)N3CCOCC3)c2)c1C,9.2%,?,i,?,i,-0.6%
Fc1ccc(Nc2ncnc3onc(-c4ccc(Cl)cc4)c23)cc1Cl,/,18.4µM*,i,?,i,/
COc1cc2c(cc1OC)CN(C(=O)c1ccc(S(=O)(=O)N3CCCCC3)cc1)CC2,7.5%,16.4µM*,i,25.9µM*,i,12.6%
COc1cccc(NC(=O)COc2cccc3c2CCNC3=O)c1,-6.2%,-28.1%,i,?,i,-1.5%
O=C(C[C@H]1CC[C@H](NC(=O)Nc2ccccc2F)[C@@H](CO)O1)NCc1ccc(-c2ccccc2)cc1,-7.6%,-25.3%,i,?,i,-5.1%
CCOC(=O)C1(CC2CC2)CCN(Cc2cn[nH]c2-c2ccccc2)CC1,3.7%,12.5%,i,-13.0%,i,1.8%
CN(C)Cc1csc(NC(=O)Nc2ccccc2Cc2ccccc2)n1,14.6µM*,?,i,?,i,?
COc1ccc(CN(C)C(=O)c2ccc(COc3ccccc3)cc2)c(OC)c1,-8.2%,9.2µM*,i,18.4µM*,i,-11.4%
Cc1ccc2cc(CN(C(=O)c3cccc(Cl)c3)c3ccccc3)c(=O)[nH]c2c1,/,18.4µM*,i,11.6µM*,i,/
CS(=O)(=O)N1CCC(C(=O)Nc2cc(C(F)(F)F)ccc2Cl)CC1,9.5%,1.4%,i,-3.2%,i,12.6%
O=C(CN1CCC(NC(=O)Nc2ccc(F)cc2)CC1)Nc1ccccc1[N+](=O)[O-],-10.5%,20.6µM*,i,?,i,-9.0%
